From PubChem BioAssay (NCATS)
Records with an inconclusive call do not appear. The list shows a part of the results. Activity calls are given as the source filed them. Unless noted, the call rests on the fitted dose curve; in most records, active means well fitted curve in the direction sought with a large enough effect; inconclusive means small, poorly fitted or top-dose-only effect, or another doubt; inactive means no such curve, though single readings can be large; an effect the other way counts as inactive or inconclusive.

How the values were obtained:
[1] = AP1 Signaling Pathway (AID 357; active means well fitted curve in either direction with a large enough effect, not every such curve was filed as active;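 further: ME-180 reporter cells stimulated with EGF at its EC50 level; on the % scale 0 is the no-effect control and ±100 the full control effect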); conditions: ME-180 AP-1-bla reporter, EGF-induced, beta-lactamase ratio, 5 h; at 7.69 µM (top of the series) unless noted
Method in brief: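 Titration-series screen for positive or negative modulators of EC50 EGF-induced signaling in ME-180 cells carrying an AP-1-driven beta-lactamase reporter. After 5 hours at 37 degrees Celsius, CCF4 460nm/530nm emission ratio gave %Activity; AC50 values derived.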

[2] = biological target: Cytochrome P450 1A2 (Homo sapiens) (UniProt P05177); assay: p450-cyp1a2 (AID 410; calls by dose curve; further: potency means the concentration at half of the fitted maximal effect;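 on activity change, negative = inhibition: -100% = full effect of reference inhibitor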)
Method in brief: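 Human CYP1A2 (20nM) demethylated Luciferin-ME at its Km (100uM) in 100mM KPO4. After 10 min compound preincubation, NADPH regeneration ran the reaction 60 min at room temperature. Luciferin was read by luminescence, normalized to 57 uM furafylline.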

[3] = Stat Signaling Pathway (AID 446; active means well fitted curve in either direction with a large enough effect, not every such curve was filed as active;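 further: ME-180 cervical cancer cells given 40 pM IL-6 alongside compound; SIE-controlled beta-lactamase reporter measured as 460/530 nm FRET emission ratio; on the % scale 0 is the no-effect control and ±100 the full control effect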); conditions: ME-180 SIE beta-lactamase reporter, IL-6 stimulated, 5 h; at 7.69 µM (top of the series) unless noted
Method in brief: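 ME-180 cells carrying a SIE-driven beta-lactamase reporter are stimulated with 40 pM IL-6 for 5 h at 37C in the presence of compound. The 460/530 nm FRET substrate ratio is read after 2.5 h at RT. Data are normalised to 300 pM IL-6 and to 125 nM JAK inhibitor controls.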

[4] = biological target: Glucocorticoid receptor (Homo sapiens) (UniProt P04150); assay: GR-GFP Redistribution (AID 450;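 active means compounds whose dose series gives a full or clear partial fitted curve of increased nuclear translocation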; further: potency means the concentration at half of the fitted maximal effect); conditions: U2OS GR-GFP nuclear translocation, laser cytometry, 2 h
[5] = biological target: Glucocorticoid receptor (Homo sapiens) (UniProt P04150); assay: GR-EFC Redistribution (AID 451; calls by dose curve; further: potency means the concentration at half of the fitted maximal effect); conditions: CHO-K1 GR-EFC translocation, beta-gal luminescence, 2 h
Method in brief: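 CHO-K1 cells expressing nuclear EA and GR-ED fragments of b-gal; compounds titrated up to 46 uM final, 2 h at 37 C. GR nuclear translocation read as complemented b-gal luminescence after 1 h RT detection.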

[6] = biological target: Mitogen-activated protein kinase 10 (Mus musculus) (UniProt Q61831); assay: JNK3 AlphaScreen Assay (AID 530; active means well fitted curve in either direction with a large enough effect, not every such curve was filed as active;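 further: kinase came from lysate of stimulated human HepG2 cells; signal reports phosphorylation of biotinylated GST-cJun 1-79 at Ser73 with 10 µM ATP; on the % scale 0 is the no-effect control and ±100 the full control effect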)
Method in brief: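 qHTS format: compounds tested as titrations against IL-1beta/TNF-alpha-activated HepG2 lysate JNK3 with biotin-GST-cJun substrate and 10 uM ATP at room temperature. Loss of anti-phospho-cJun AlphaScreen signal indicates inhibition.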

[7] = biological target: 3',5'-cyclic-AMP phosphodiesterase 4B (Homo sapiens) (UniProt Q07343); assay: qHTS Assay for Inhibitors of PDE-IV (AID 607; active means well fitted activation curve with a large enough effect in the main read-out, with a control signal flat, not every such curve was filed as active; further: % of control where 0% means no effect)
Method in brief: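 HEK293 ACTOne cells with CNG channel (1000/well), endogenous PDE4; membrane potential dye, compounds up to 22.9 uM final. Fluorescence Ex 535/Em 590; RO 20-1724 (100 uM final) as reference.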

[8] = biological target: Guanine nucleotide-binding protein G(i) subunit alpha-1 (Homo sapiens) (UniProt P63096); assay: qHTS Assay for Inhibitors of RGS12 GoLoco Motif Activity (Green Fluorophore) (AID 879);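 further: 0% = labeled peptide with Gαi1 and full inhibition = labeled peptide alone without protein; negative values mean loss of peptide binding seen as reduced polarization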
Method in brief: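 Fluorescence polarization assay: 50 nM Gαi1 with 10 nM FITC-labeled RGS12 GoLoco peptide in 10 mM Tris pH 7.5, 150 mM NaCl, 0.1 mM GDP, 0.05% NP40, 10 min at room temperature with compound.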

[9] = biological target: Cytochrome P450 2C9 (Homo sapiens) (UniProt P11712); assay: qHTS Assay for Inhibitors and Substrates of Cytochrome P450 2C9 (AID 883); further: on the % scale 0 is the no-effect control and ±100 the full control effect; nearly all actives have a fitted effect of over 60% in size
Method in brief: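 10nM CYP2C9 + 100uM Luciferin-H (=KM), 25mM KPO4; cpd 10 min 37C; NADPH regen, 60 min 37C; stop/detect with P450 Glo-Buffer 20 min; luminescence. Norm. to 57uM sulphaphenazole as full inhibition.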

[10] = biological target: Cytochrome P450 3A4 (Homo sapiens) (UniProt P08684); assay: qHTS Assay for Activators of Cytochrome P450 3A4 (AID 885); further: nearly all actives have a fitted effect of over 65% in size; further: potency means the concentration at half of the fitted maximal effect
Method in brief: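 Human CYP3A4 (20 nM) with Luciferin-PPXE at 25 uM (its KM) in 200 mM KPO4; 10 min compound preincubation, then NADPH regeneration and 60 min reaction at RT. Luciferin read by luminescence; normalized to 57 uM ketoconazole full inhibition.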

[11] = qHTS Assay for Identification of Small Molecule Antagonists for NFkB Signaling Pathway (AID 895; active means well fitted inhibition curve with a large enough effect in the signal ratio, with a control signal flat, not every such curve was filed as active; the % refers to the signal ratio; further: on the % scale 0 is the no-effect control and ±100 the full control effect)
Method in brief: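 ME-180 NFkB-bla cells (beta-lactamase under NFkB response element), plated overnight, treated with compound then 10 pM TNF alpha (about EC50) for 5 hrs at 37 C. LiveBLAzer FRET read at 460/530 nm emission, 405 nm excitation.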

[12] = biological target: Cytochrome P450 2C19 (Homo sapiens) (UniProt P33261); assay: qHTS Assay for Inhibitors and Substrates of Cytochrome P450 2C19 (AID 899); further: on the % scale 0 is the no-effect control and ±100 the full control effect; nearly all actives have a fitted effect of over 60% in size
Method in brief: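 Luminescent read-out of luciferin formed from Luciferin-H EGE (10uM, equal to KM). Enzyme 5nM in 50mM KPO4; compound added, 10 min at 37C, then NADPH regenerating system for 60 min at 37C. Full inhibition defined by 57uM ketoconazole.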

[13] = qHTS Assay for Identification of Small Molecule Agonists for Thrombopoietin (TPO) Signaling Pathway (AID 917); further: on the % scale 0 is the no-effect control and ±100 the full control effect
Method in brief: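 Luminescence from a Glycoprotein IIb promoter–driven luciferase reporter served as read-out in murine Ba/F3 cells carrying the human TPO receptor. Cells, deprived of IL-3 overnight, received compounds with 26 pM TPO and were incubated 24 hrs at 37 C.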

[14] = biological target: Muscarinic acetylcholine receptor M1 (Rattus norvegicus) (UniProt P08482); assay: qHTS Assay for Antagonists of Acetylcholine Muscarinic M1 Receptor: Kinetic Measurement of Intracellular Calcium Response (AID 943); further: nearly all actives have a fitted effect of over 75% in size; further: potency means the concentration at half of the fitted maximal effect;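 on activity change, negative = inhibition: Fluo-4 calcium signal as peak divided by basal fluorescence over 4 min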
Method in brief: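 CHO cells stably expressing rat M1 were loaded with no-wash Fluo-4 dye for 1 h at 37C, pre-incubated 10 min with compound, then challenged with EC80 carbachol (100 nM final); kinetic calcium read 4 min, peak/basal ratio.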

[15] = biological target: Muscarinic acetylcholine receptor M1 (Rattus norvegicus) (UniProt P08482); assay: qHTS Assay for Antagonists of Acetylcholine Muscarinic M1 Receptor: Measurement of IP-One Response (AID 944); further: nearly all actives have a fitted effect of over 75% in size; further: potency means the concentration at half of the fitted maximal effect
Method in brief: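 CHO cells expressing rat M1 receptor, recovered overnight, were pre-incubated 10 min with compound, then stimulated 30 min with carbachol at EC80 (200 nM) in LiCl-containing buffer, pH 7.4. IP1 accumulation was read by HTRF (620/665 nm).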

[16] = biological target: Pyruvate kinase (Leishmania mexicana) (UniProt Q27686); assay: qHTS Validation Assay for Inhibitors of Leishmania Mexicana Pyruvate Kinase (AID 945);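 further: 0% = DMSO only neutral control wells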
Method in brief: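 qHTS eight-point titrations against 0.2 nM LmPYK (E451W) in imidazole buffer pH 7.2 with 0.5 mM PEP, 0.1 mM ADP; 1 h, room temperature. Readout: PKLight luminescence, normalized to neutral DMSO wells.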

[17] = biological target: Pyruvate kinase PKM (Homo sapiens) (UniProt P14618); assay: qHTS Assay for Activators of Human Muscle Pyruvate Kinase (AID 954; active means well fitted curve in the direction sought with a large enough effect, not every such curve was filed as active;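 further: 0% = uninhibited enzyme and -100% = no enzyme or full thiadiazolimine inhibition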)
Method in brief: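 Purified human PKM2 (0.1 nM) with 0.5 mM PEP (Km) and 0.1 mM ADP in 50 mM imidazole pH 7.2, KCl, MgCl2, 1 h at room temperature; ATP formed read by coupled luciferase luminescence. Normalized to no-enzyme/110 uM thiadiazolimine inhibition; 0.3 nM enzyme column for activation.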

[18] = biological target: Alpha-galactosidase A (Homo sapiens) (UniProt P06280); assay: Counterscreen for Glucocerebrosidase Inhibitors: qHTS Assay for Human alpha-Galactosidase at pH 4.5 (AID 992); further: 0% is about no effect
Method in brief: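 Human enzyme (2 nM) with 80 uM 4-methylumbelliferyl alpha-D-galactopyranoside in 50 mM citric acid, 0.005% Tween-20, pH 4.5, 20 min at room temperature. Compounds 0.7 nM–77 uM; fluorescence Ex 365/Em 440 after pH 10 stop; AC50 from Hill fits.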

[19] = biological target: alpha-glucosidase (Oryza sativa, rice) (UniProt Q653V4); assay: Counterscreen for Glucocerebrosidase Inhibitors: qHTS Assay for Rice alpha-Glucosidase at pH 5.0 (AID 997);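 further: 0% = full activity with enzyme and -100% = basal without enzyme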
Method in brief: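 Rice alpha-glucosidase (4 nM final) with 400 uM 4-methylumbelliferyl-alpha-D-glucopyranoside in citrate buffer pH 5.0, 20 min at room temperature, stopped at pH 10; fluorescence 365/440 nm, compounds 0.7 nM–77 uM, AC50 from Hill fits.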

[20] = NFAT Signaling Pathway (AID 444; active means well fitted curve in either direction with a large enough effect, not every such curve was filed as active); conditions: Jurkat NFAT-bla M1, carbachol, beta-lactamase ratio, 5 h; at 7.69 µM (top of the series) unless noted
Method in brief: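 Jurkat cells with NFAT-driven β-lactamase reporter and co-expressed M1 receptor, stimulated with carbachol (final 1 uM, ~EC50), compound titration, 5 h at 37 °C. CCF4 loaded 1 h at RT; 460/530 nm ratio gave %activity and AC50.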

[21] = qHTS screen for small molecules that inhibit ELG1-dependent DNA repair: Hit Confirmation in Cell-Based Luciferin Assay (AID 624247); further: on the % scale 0 is the no-effect control and ±100 the full control effect
Method in brief: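 Luciferin substrate reagent dispensed first, then compounds or DMSO vehicle pin-transferred, then luciferase enzyme added; luminescence read on a CCD-based plate reader.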

[22] = biological target: ATPase family AAA domain-containing protein 5 (Homo sapiens) (UniProt Q96QE3); assay: HTS assay for small molecules that inhibit ELG1-dependent DNA repair in human embryonic kidney (HEK293T) cells expressing luciferase-tagged ELG1: Hit Confirmation (AID 624248); conditions: HEK293T ELG1-luciferase levels, luminescence; cells co-treated with 5-fluorouridine; further: potency means the concentration at half of the fitted maximal effect; nearly all actives have a fitted effect of over 55% in size
Method in brief: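 HEK293T cells expressing luciferase-tagged ELG1 treated with 5-fluorouridine plus compound for 16 h at 37 C; luciferase activity then measured with ONE-Glo after 30 min at room temperature.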

[23] = biological target: ATPase family AAA domain-containing protein 5 (Homo sapiens) (UniProt Q96QE3); assay: qHTS screen for small molecules that inhibit ELG1-dependent DNA repair in human embryonic kidney (HEK293T) cells expressing luciferase-tagged ELG1: Hit Confirmation using MMS Stimulated ELG1 (AID 624249); conditions: HEK293T luciferase-tagged ELG1 level; further: potency means the concentration at half of the fitted maximal effect; nearly all actives have a fitted effect of over 60% in size
Method in brief: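 HEK293T ELG1-luc, 2,000 cells/well; ~5 h post-seed: cpd + MMS (10 µM final); 16 h; luc read w/ Amplight.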

[24] = qHTS screen for small molecules that inhibit ELG1-dependent DNA repair: Hit Confirmation with MMS Viability (AID 624251); conditions: Cell viability with MMS; further: potency means the concentration at half of the fitted maximal effect; nearly all actives have a fitted effect of over 60% in size
Method in brief: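 Viability read-out: CellTiter-Glo, 16 h after compound addition. Cell line ELG1-luc HEK293T; DNA-damaging co-treatment MMS, 10 µM final.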

[25] = biological target: Luciferin 4-monooxygenase (Photinus pyralis) (UniProt P08659); assay: qHTS screen for small molecules that inhibit ELG1-dependent DNA repair: Hit Confirmation in Biochemical Luciferin Assay (AID 624253); further: on the % scale 0 is the no-effect control and ±100 the full control effect
Method in brief: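 Counter-screen against purified firefly luciferase: substrate reagent dispensed first, then compound or DMSO by pintool, then luciferase enzyme added. Luminescence read on a CCD-based imager.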

[26] = biological target: Cytochrome P450 3A4 (Homo sapiens) (UniProt P08684); assay: qHTS Assay for Inhibitors and Substrates of Cytochrome P450 3A4 (AID 884); further: on the % scale 0 is the no-effect control and ±100 the full control effect; nearly all actives have a fitted effect of over 50% in size
Method in brief: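 20 nM human CYP3A4 with 25 uM Luciferin-PPXE (at KM) in 200 mM KPO4, preincubated 10 min with compound; NADPH regeneration started a 60 min RT reaction. Luciferin detected by luminescence, normalized to 57 uM ketoconazole as full inhibition.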

Sequence of Guanine nucleotide-binding protein G(i) subunit alpha-1 (Homo sapiens) (P63096 whole entry, looked up): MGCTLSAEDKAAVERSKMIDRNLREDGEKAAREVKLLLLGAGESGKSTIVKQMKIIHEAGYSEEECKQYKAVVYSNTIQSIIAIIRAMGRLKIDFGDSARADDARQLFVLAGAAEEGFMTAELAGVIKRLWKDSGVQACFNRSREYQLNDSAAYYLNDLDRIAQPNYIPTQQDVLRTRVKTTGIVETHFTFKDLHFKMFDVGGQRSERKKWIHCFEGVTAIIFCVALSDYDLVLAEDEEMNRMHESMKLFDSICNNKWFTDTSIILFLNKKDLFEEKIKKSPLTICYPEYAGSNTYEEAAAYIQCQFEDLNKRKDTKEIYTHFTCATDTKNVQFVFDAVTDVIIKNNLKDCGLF
Sequence of Cytochrome P450 3A4 (Homo sapiens) (P08684 whole entry, looked up): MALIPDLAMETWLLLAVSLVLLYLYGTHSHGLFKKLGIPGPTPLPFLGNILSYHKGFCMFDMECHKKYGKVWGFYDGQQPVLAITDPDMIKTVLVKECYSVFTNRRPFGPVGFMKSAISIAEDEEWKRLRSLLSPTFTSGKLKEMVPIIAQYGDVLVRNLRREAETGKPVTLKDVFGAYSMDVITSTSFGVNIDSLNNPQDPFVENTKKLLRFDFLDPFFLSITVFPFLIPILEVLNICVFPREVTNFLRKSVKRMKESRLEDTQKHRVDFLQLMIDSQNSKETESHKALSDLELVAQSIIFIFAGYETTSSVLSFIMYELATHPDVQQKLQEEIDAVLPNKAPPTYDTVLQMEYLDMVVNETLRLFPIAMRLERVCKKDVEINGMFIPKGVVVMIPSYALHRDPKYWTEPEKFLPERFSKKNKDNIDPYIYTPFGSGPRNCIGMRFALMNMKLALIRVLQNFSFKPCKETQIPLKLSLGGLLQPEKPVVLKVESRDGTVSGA
Sequence of Pyruvate kinase PKM (Homo sapiens) (P14618 whole entry, looked up): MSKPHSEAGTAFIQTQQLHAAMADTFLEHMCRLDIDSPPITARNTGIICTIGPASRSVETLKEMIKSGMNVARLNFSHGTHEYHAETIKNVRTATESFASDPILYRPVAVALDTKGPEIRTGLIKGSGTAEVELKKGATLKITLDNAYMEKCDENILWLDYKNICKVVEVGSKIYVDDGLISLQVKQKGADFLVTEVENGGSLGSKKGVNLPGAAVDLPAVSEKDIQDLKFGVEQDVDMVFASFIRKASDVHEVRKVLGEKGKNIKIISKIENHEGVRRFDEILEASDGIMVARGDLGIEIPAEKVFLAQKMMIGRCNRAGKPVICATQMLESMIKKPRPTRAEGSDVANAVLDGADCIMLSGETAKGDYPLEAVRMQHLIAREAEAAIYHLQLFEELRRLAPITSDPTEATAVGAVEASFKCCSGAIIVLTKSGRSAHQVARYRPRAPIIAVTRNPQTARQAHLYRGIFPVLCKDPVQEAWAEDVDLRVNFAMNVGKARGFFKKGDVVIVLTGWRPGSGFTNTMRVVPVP
Sequence of 3',5'-cyclic-AMP phosphodiesterase 4B (Homo sapiens) (Q07343 whole entry, looked up): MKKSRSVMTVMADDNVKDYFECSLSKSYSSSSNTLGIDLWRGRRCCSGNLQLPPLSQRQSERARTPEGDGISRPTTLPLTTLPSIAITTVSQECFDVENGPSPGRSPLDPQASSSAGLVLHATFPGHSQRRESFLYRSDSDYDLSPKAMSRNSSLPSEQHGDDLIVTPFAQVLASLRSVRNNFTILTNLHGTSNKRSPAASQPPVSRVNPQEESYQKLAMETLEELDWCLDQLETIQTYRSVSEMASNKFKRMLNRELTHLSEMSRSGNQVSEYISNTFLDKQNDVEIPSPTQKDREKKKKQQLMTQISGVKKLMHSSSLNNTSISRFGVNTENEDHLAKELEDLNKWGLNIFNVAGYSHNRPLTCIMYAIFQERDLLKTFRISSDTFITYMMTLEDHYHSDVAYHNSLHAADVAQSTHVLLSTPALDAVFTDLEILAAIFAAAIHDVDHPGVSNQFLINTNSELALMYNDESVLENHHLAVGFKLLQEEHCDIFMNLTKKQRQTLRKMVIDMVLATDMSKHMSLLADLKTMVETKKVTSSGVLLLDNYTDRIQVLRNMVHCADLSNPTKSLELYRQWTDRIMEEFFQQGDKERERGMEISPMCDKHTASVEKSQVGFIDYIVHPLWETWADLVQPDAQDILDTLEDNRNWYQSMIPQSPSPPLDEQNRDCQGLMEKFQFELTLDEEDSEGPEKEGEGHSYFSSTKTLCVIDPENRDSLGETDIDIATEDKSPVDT
Sequence of Glucocorticoid receptor (Homo sapiens) (P04150 whole entry, looked up, the tested form may be a part): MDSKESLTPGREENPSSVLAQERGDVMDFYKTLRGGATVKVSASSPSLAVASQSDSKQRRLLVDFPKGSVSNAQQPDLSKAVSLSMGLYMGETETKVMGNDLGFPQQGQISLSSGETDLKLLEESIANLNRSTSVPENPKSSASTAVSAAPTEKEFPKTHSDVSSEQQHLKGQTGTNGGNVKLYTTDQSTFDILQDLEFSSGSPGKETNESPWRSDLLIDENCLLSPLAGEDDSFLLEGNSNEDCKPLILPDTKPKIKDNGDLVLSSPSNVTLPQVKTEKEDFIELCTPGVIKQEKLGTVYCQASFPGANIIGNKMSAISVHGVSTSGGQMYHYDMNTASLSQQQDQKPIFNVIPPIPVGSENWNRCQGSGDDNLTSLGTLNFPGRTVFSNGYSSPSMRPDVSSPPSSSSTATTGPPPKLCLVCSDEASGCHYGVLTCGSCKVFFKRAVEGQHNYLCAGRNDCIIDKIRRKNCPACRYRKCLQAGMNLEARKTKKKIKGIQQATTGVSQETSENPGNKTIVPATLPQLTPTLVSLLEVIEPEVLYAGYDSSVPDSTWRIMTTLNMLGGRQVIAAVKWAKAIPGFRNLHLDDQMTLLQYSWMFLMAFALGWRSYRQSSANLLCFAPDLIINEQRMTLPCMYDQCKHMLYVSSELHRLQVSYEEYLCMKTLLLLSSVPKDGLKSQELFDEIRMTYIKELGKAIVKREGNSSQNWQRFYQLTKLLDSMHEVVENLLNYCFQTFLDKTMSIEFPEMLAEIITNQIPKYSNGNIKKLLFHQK
Sequence of Pyruvate kinase (Leishmania mexicana) (Q27686 2-499 E452W): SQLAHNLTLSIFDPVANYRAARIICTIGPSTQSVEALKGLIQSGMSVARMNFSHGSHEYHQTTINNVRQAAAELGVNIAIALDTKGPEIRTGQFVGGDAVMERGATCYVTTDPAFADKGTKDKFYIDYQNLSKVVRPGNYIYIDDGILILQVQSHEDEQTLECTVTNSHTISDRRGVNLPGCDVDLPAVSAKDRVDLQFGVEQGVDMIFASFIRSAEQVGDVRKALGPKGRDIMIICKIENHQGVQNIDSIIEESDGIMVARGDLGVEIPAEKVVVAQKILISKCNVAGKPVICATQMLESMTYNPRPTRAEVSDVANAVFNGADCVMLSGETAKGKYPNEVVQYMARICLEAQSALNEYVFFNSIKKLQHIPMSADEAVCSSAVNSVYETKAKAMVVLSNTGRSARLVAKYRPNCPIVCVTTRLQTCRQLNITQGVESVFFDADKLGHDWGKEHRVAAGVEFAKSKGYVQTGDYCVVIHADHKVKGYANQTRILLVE
Sequence of Muscarinic acetylcholine receptor M1 (Rattus norvegicus) (P08482 whole entry, looked up): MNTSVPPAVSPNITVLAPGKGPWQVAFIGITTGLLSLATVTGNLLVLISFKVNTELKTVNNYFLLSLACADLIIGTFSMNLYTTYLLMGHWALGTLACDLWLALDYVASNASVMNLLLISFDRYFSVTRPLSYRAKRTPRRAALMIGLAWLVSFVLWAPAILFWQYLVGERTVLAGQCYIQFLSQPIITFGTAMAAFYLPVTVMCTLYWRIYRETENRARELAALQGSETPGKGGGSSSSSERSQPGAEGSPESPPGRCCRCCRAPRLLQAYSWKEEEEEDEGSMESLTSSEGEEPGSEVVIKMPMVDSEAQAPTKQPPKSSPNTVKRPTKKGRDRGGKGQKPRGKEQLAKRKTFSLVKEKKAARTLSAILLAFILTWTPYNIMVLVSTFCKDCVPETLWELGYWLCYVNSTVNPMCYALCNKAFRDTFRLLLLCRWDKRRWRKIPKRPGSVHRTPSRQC
Sequence of Alpha-galactosidase A (Homo sapiens) (P06280 whole entry, looked up): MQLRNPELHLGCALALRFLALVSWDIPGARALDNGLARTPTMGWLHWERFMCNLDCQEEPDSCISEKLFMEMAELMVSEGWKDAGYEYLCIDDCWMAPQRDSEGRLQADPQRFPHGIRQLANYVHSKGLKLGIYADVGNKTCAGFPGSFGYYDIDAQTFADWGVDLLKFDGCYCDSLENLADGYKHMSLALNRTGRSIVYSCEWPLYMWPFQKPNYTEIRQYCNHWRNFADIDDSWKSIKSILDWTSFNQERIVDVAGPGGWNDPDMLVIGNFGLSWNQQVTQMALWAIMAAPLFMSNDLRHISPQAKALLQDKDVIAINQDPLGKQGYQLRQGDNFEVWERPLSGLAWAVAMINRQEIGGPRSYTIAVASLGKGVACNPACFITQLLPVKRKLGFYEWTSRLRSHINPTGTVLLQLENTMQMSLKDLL
Sequence of Cytochrome P450 1A2 (Homo sapiens) (P05177 whole entry, looked up): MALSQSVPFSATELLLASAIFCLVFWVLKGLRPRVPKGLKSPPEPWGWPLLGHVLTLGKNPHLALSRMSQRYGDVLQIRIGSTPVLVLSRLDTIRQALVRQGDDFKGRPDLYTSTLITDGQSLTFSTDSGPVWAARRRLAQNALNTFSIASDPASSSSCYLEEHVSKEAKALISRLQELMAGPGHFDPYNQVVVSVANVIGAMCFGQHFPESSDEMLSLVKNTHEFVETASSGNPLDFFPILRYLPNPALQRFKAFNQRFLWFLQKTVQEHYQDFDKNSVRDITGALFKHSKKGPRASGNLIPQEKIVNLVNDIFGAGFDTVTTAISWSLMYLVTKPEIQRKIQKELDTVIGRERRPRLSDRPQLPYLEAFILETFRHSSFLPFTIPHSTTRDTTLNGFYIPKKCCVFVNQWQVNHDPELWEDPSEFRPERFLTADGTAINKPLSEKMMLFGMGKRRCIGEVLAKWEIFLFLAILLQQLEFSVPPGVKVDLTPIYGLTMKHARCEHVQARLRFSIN

C[C@@H](COc1ccc(/C=C\c2ccccc2)cc1)[N+](C)(C)C
active: Potency [14] 4.47 µM | Potency [15] 7.08 µM
inactive: activity change, negative = inhibition [1] -11.9% [at 38 µM] | Potency [2] | activity, negative = inhibition [3] -2.8% [at 38 µM] | Potency [4] > 46 µM | Potency [5] > 46 µM | Potency [6] | Potency [7] | outcome [8] | Potency [9] | Potency [10] | Potency [11] | Potency [12] | outcome [13] | outcome [16] | outcome [17] | outcome [18] | Potency [19]

COc1ncc2nc(C)c(=O)n(C)c2n1
inactive: activity change, negative = inhibition [1] -15% | activity change, negative = inhibition [20] -2.54% | activity, negative = inhibition [3] -2.89% | Potency [4] > 9.22 µM | Potency [5] > 46 µM | Potency [6] | Potency [7]

COc1ccccc1OC[C@H](O)CN1CCN(CC(=O)Nc2c(C)cccc2C)CC1
inactive: activity change, negative = inhibition [1] -8.83% [at 38 µM] | activity change, negative = inhibition [20] 12.3% [at 38 µM] | Potency [4] > 46 µM | Potency [5] > 46 µM | Potency [6] | Potency [7] | outcome [8] | outcome [13] | Potency [14] | Potency [15] | outcome [16] | outcome [17] | outcome [18] | Potency [19]

Cc1nnc(N/N=C/c2ccccn2)[nH]c1=O
active: Potency [22] 2.23 µM | Potency [23] 2.5 µM | Potency [24] 7.06 µM
inactive: outcome [21] | outcome [25]

O[C@H](CN1CCN(c2cccc(Cl)c2)CC1)C(c1ccccc1)c1ccccc1
inactive: activity change, negative = inhibition [1] -10.5% [at 38 µM] | activity, negative = inhibition [3] 24.9% [at 38 µM] | Potency [4] > 46 µM | Potency [5] > 46 µM | Potency [6] | Potency [7] | outcome [8] | Potency [26] | outcome [13] | Potency [15] | outcome [16] | outcome [17] | outcome [18] | Potency [19]
active: Potency [2] 12.6 µM | Potency [10] 7.94 µM
